Tests used:
[1] = target: T1, Aspartate--tRNA(Asp/Asn) ligase (Mycobacterium tuberculosis (strain ATCC 25618 / H37Rv)) (UniProt P9WFW3); assay: Assay for Asp RNA synthetase-1 from Mycobacterium tuberculosis; assay type: functional; parameters: scale not given: direction of the effect not stated beside the values; conditions: 30 µM; also: in the data most compounds retested in dose-response had high values
T1 sequence (whole entry): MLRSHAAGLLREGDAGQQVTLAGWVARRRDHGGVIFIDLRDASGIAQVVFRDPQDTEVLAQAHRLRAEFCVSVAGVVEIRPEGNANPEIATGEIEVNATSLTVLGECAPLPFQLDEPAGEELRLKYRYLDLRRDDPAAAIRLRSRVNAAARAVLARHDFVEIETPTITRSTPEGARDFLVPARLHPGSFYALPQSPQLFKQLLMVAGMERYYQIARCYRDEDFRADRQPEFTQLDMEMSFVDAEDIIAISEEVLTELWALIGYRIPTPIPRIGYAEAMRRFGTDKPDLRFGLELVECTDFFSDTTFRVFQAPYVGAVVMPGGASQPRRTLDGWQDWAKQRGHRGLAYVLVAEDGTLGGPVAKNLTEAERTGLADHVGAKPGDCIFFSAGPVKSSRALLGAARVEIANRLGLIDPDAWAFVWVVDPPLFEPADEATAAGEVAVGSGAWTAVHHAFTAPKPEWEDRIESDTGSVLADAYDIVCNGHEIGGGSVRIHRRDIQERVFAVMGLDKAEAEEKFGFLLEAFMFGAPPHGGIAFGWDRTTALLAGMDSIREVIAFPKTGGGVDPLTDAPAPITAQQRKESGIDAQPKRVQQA

[2] = target: Shiga toxin 2 (Escherichia coli O157:H7) (UniProt P09385+P09386); assay: E. coli 0.157:H7 Shiga Toxin SOP - stx2 screening assay; assay type: functional; parameters: scale not given: direction of the effect not stated beside the values; conditions: 30 µM

Compound	Percent Effect [1] [%]	Percent Effect [2] [%]
CN1CCCc2cc(NC(=O)N3CCOC(C(N)=O)C3)ccc21 (configuration not stated)	-0.684	-77.6
O=C(Nc1ccc(F)cc1)N1C[C@H]2CC[C@@H]1CN(Cc1cccnc1)C2	0.632	-26.1
CCOc1ccc(N(CC(=O)c2ccccc2)C2=NCCCCC2)cc1	1.35	-5.46
O=C(CCc1cc2n(n1)CCN(Cc1ncc[nH]1)C2)N1CCCC1	-0.827	-2
O=C(c1ccc(Br)o1)N1CCCC(n2cncn2)C1 (configuration not stated)	5.01	-10.4
CCc1nc2n(n1)CC(Nc1cc(C)nc3ncnn13)CC2 (configuration not stated)	-4.28	2.96
COC(=O)C1CCN(C(=O)c2ccc(C)c(NS(C)(=O)=O)c2)CC1	-1.09	-2.45
CCOc1nnc(CN(C)C2CCCN(c3cccnn3)C2)s1 (configuration not stated)	3.86	-25.9
O=C(Cn1cc(C(=O)O)ccc1=O)NCc1ccc(F)c(Cl)c1	3.08	-51.8
COc1ccc(F)cc1C(C)NC(=O)Cn1ccc(=O)n(C)c1=O (configuration not stated)	0.602	-12.8
COCCCNc1nccc(-c2c[nH][nH]c2=O)n1	6.51	-55.9
O=C(Cc1ccc2c(c1)OCCO2)N1CCCC(n2cccn2)C1 (configuration not stated)	-1.07	10.8
CC(=O)N1CC(=O)N(c2cnn(C)c2)CC12CCN(Cc1ccsc1)C2 (configuration not stated)	4.83	-25.5
COCc1cccc(CNC(=O)CN2CCCC2c2noc(C)n2)c1 (configuration not stated)	-0.723	14.4
COc1ccccc1C(O)CNC(=O)Nc1ncccc1C (configuration not stated)	-3.63	8.45
CCCOc1cc(C)ccc1NC(=O)NCCC(=O)N(C)C	2.21	-4.42
Cc1nc2ccccc2nc1CN1CCCC1c1c(C)nn(C)c1C (configuration not stated)	-5.6	-18.4
N#Cc1cccnc1NCCNC(=O)N1CCCSCC1	0.546	12.8
O=c1c(-c2ccnc(NC3CCOCC3)n2)cnc2sc(Cl)cn12	-3.81	-50
CC(NCc1ccncc1)c1cc(F)ccc1N1CCN(C)CC1 (configuration not stated)	0.183	-4.73
CO[C@@H]1CC[C@H]2[C@H]1OCCN2C(=O)COc1ccc(F)cc1	-2.58	-2.38
CN(C)C(=O)Cc1nc(CN2CCOC(Cn3cccn3)C2)cs1 (configuration not stated)	-3.5	-20.8
CNc1cccc(C2CCCN(C(=O)c3ccncc3)C2)n1 (configuration not stated)	-6.06	17.8

Compound	Percent Effect [1] [%]	Percent Effect [2] [%]
CC(C)c1ncc2c(n1)CN(Cc1cccc(OCC(N)=O)c1)CC2	3.81	12.8
CC[C@@]1(O)CCN(C(=O)c2ccsc2)C[C@H]1O	-4.99	-16.9
CCS(=O)(=O)N1CCC(c2nnc(Cn3cccn3)n2C2CC2)CC1	-3.09	-6.14
Cc1ncoc1C(=O)N1CCn2c(COCC3CC3)cnc2C1C (configuration not stated)	7.95	-10.6
CCOc1cc(C)nc(N2CCN(C(=O)c3ccnn3C)CC2)n1	-2.8	2.54
CN(C)S(=O)(=O)N1CCN(c2nccc(C(F)(F)F)n2)CC1	-6.64	-2.87
Cc1nc(CN2CC3(CCN(c4ncc(F)cn4)C3)CC2=O)cs1 (configuration not stated)	3.16	-4.09
Cc1nccn1CC1CCCN1CCCc1nc(-c2cccs2)no1 (configuration not stated)	5.89	16.4
COCCc1noc(CN2CCCCC2Cn2cc(C)cn2)n1 (configuration not stated)	-2.46	9.7
NC(=O)C1CN(Cc2c[nH]cn2)CCN(C2CCOCC2)C1 (configuration not stated)	-0.938	-0.548
CCOc1ccccc1C(CC(=O)Nc1ccccc1F)NC(C)=O (configuration not stated)	-4.12	31.5
COCCOc1ccccc1C(=O)N1CCCCC1c1nccs1 (configuration not stated)	4.67	-6.36
CC1=Nc2c(c(=O)[nH]n2C(C)C)C(c2ccccc2)S1 (configuration not stated)	1.45	1.24
CC(C)Cc1noc(CN2CCN(C(=O)c3ccco3)CC2)n1	-0.114	-20
O=C(CCc1ccsc1)N1CCC(Cc2ccc(CO)cc2)C1 (configuration not stated)	0.501	-19.1
CC(C)c1nc(CN(C)CC2CCN(CCO)CC2)no1	3.25	-7.83
Cc1nc(C)n(CC2CCCN(Cc3nnc(C(C)(C)C)o3)C2)n1 (configuration not stated)	1.32	1.5
O=C1[C@H]2CN(c3ncccn3)C[C@H]2CN1Cc1ccncc1	0.211	-21.9
O=C(Cc1n[nH]c2ccccc12)N1CCC(Nc2cccnn2)CC1	2.78	-16.9
CC(C)n1ccnc1C1CCN(Cc2ccc(Cl)c(F)c2)CC1	9.45	-39.8
FC(F)(F)COCCN1CCN(c2ccc3nncn3n2)CC1	0.546	-42.1
N#Cc1ccc(N2CCN(C(=O)c3cc(C4CC4)[nH]n3)CC2)c(F)c1	-6.09	-10.4
Cc1nc(C)n(CC2CN(Cc3cccc(C(N)=O)c3)CCO2)n1 (configuration not stated)	4.41	-4.3

— ChEMBL document CHEMBL3988442, “University of Dundee, Small-Polar-MMV Screening Library” (2021)
